# Hit rate of the full screen: of about 320,000 compounds, about 1,300 (0.41%) were called active. Inconclusive results (about 3%) are left out. The rule behind the calls is not given here. Only a sample is shown. Potency and affinity values are given separately.
# Assay: growth inhibition of non-replicating M. tuberculosis (AID 488890);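 note: plate controls were DMSO cells for no effect and high antibiotic wells for full effect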
# Conditions: Mycobacterium tuberculosis non-replicating, at 25 µM, stronger effect = higher value
row,SMILES,inhibition
1,O=C(O)Cn1c(SCCOc2ccc(Cl)cc2)nc2ccccc21,1.68%
2,COc1cc(C)c(Cl)cc1S(=O)(=O)NCc1ccccn1,-0.9%
3,O=c1c2[nH]c3ccc(Br)cc3c2ncn1Cc1ccncc1,-8.92%
4,CCOC(=O)c1c(NC(=O)C2Cc3ccccc3C(=O)O2)sc2c1CCCC2 (configuration not stated),-2.64%
5,Cc1ccc(OCC(O)CN2CCN(c3ccccn3)CC2)c(C)c1 (configuration not stated),41.5%
6,Cc1ccc(NC(=O)C2CCCN2C(=O)Oc2ccccc2)c(C)c1 (configuration not stated),-3.45%
7,COc1ccc(-c2ccc(CNCc3ccccn3)o2)cc1Cl,78.7%
8,O=C(Nc1nccs1)c1ccc(-c2ccc(F)c(Cl)c2)o1,29.7%
9,O=C(NCc1ccccn1)c1cc(-c2ccc(Cl)cc2)oc1C(F)(F)F,10.7%
10,Clc1cccc(-c2ccc(CNCCCN3CCOCC3)o2)c1,-19.7%
11,Clc1ccc(-c2ccc(CNCC3CCCO3)o2)cc1 (configuration not stated),72.6%
12,O=C(NCc1ccccn1)Nc1ccc(F)c(Cl)c1,-1.66%
13,Cc1c(C(=O)NCc2ccccn2)oc2c(Cl)cccc12,15.1%
14,Cc1c(Cl)cccc1NC(=O)NCc1ccccn1,-10.1%
15,O=C1NCCN/C1=C\C(=O)c1cccc(Br)c1,-1.75%
16,CC1=C(C(=O)OC(C)C)C(c2coc3ccccc3c2=O)C2=C(CCCC2=O)N1 (configuration not stated),21.4%
17,CCOc1ccccc1OCC(=O)OCc1csc(CC(=O)Nc2ccccc2C)n1,37.2%
18,COc1ccc(NC(=O)CSc2nc3ccsc3c(=O)n2CCCCCC(=O)O)cc1,-12.1%
19,O=C(c1ccc2c(c1)OCO2)N1CCC2(CC1)Oc1ccc(F)cc1C(=O)C21CC(c2ccccc2)=NO1 (configuration not stated),42.7%
20,COc1cc(C(C)=O)ccc1OCC(=O)NCC1(N2CCCCC2)CCCCC1,23.8%
21,O=C(CCc1c[nH]c2ccccc12)N[C@@H](Cc1c[nH]c2ccc(O)cc12)C(=O)O,-12.9%
22,O=S(=O)(NCC(c1cccnc1)N1CCN(c2ccccc2)CC1)c1cccs1 (configuration not stated),44.5%
23,O=C1CC(N2CCN(c3ccccc3)CC2)C(=O)N1c1ccc(Cl)cc1 (configuration not stated),58.5%
24,O=C(NCc1ccccn1)Nc1ccc(Br)cc1,-10.5%

row,SMILES,inhibition
1,Fc1ccc(-c2ccc(CNCc3ccccn3)o2)cc1,74.8%
2,CC(C)c1ccc(N(C)C(=O)Cc2c(C(=O)O)n(C)c3ccccc23)cc1,-2.94%
3,N#CCc1c(C#N)c(N)nc(N2CCN(C=O)CC2)c1C#N,2.81%
4,Cc1[nH]c(C)c(S(=O)(=O)Nc2ccccc2Cl)c1C(=O)N1CCCC1,-4.19%
5,Cc1ccc(N(C)S(=O)(=O)c2cccc(C(=O)NNC(=O)c3ccncc3)c2)cc1,38.7%
6,COc1ccc([C@@H]2CC(=O)c3c(O)cc(O[C@@H]4OC(CO[C@@H]5OC(C)[C@H](O)[C@@H](O)[C@H]5O)[C@@H](O)[C@H](O)[C@H]4O)cc3O2)cc1O (some centres not stated),2.5%
7,CN=C(SCc1ccccc1)c1c(O)n(C)c(=O)n(C)c1=O,11.6%
8,CSC(=Nc1ccccc1)c1c(O)n(C)c(=O)n(C)c1=O,56.9%
9,CCOC(=O)C1C(=O)CC(=O)CC1CC(C)SCC (configuration not stated),-2.43%
10,Cc1ccc(S(=O)(=O)N2CCN(C(=O)CCOc3cc(C)ccc3C)CC2)cc1,39.6%
11,N#C/C(=C\Nc1ccc(F)c(Cl)c1)C(=O)C1CC1,-9.33%
12,C[C@@H](C(=O)Nc1ccc(SC(F)F)cc1)N1C(=O)C2CCCCC2C1=O (some centres not stated),-9.99%
13,Cc1ccc(CNC(=O)C2(C)Oc3ccccc3NC2=O)cc1 (configuration not stated),-3.05%
14,CCOC(=O)/C=C1\Nc2ccccc2SC1=O,19.5%
15,COC(=O)C1CCN(S(=O)(=O)c2c(C)n(C)c(=O)n(C)c2=O)CC1,-0.96%
16,CCNc1nc2ccccc2[nH]1,11.9%
17,O=C(Nc1ccccc1Oc1cccnc1)C1CCCN(Cc2cccc(Cl)c2)C1 (configuration not stated),16.5%
18,Cc1ccc(/C=C2\SC(N3CCCCC3)=NC2=O)cc1,77.7%
19,CC(C)(C)c1ccc(/C=C2/SC(N3CCCC3)=NC2=O)cc1,73.6%
20,O=C(NC1CC2CCCC(C1)N2Cc1ccccc1)C1CCCCC1 (configuration not stated),-4.43%
21,CCCCCCSc1ccc(-c2nc3ccc(C)cn3c2NCc2ccccc2)cc1OC,8.88%
22,O=C(COc1ccccc1)NCC(=O)N/N=C/c1ccccc1,12.4%
23,COc1ccc(-c2csc(C3=C(O)CN(CCCN4CCCC4=O)C3=N)n2)cc1OC,2.8%
24,Cc1ccc2oc(=O)c(/C=C(\O)c3ccccc3)nc2c1,4.41%

row,SMILES,inhibition
1,Cc1ccc(/C(O)=C/c2nc3cc(C)ccc3oc2=O)cc1,18.1%
2,O=c1oc2ccccc2nc1/C=C(\O)c1ccccc1,77.3%
3,Cc1ccc2oc(=O)c(/C=C(\O)c3ccco3)nc2c1,-4.98%
4,Cc1ccc2oc(=O)c(/C=C(\O)c3cccs3)nc2c1,-10.4%
5,Cc1ccc2oc(=O)c(/C=C(\O)c3sc(C)nc3C)nc2c1,2.53%
6,CC(C(=O)c1ccccc1)[n+]1cccc(C(N)=O)c1 (configuration not stated),-11.2%
7,Cc1cc(=O)[nH]c(SCC(=O)Nc2ccc(S(=O)(=O)N3CCOCC3)cc2)n1,-13.9%
8,CN(c1ccc(C(=O)NC2CCCC2)cc1)S(=O)(=O)c1ccccc1,9.33%
9,CC(=O)Oc1ccc(OC(C)=O)c(S(=O)(=O)c2ccc(C)c(C)c2)c1,-1.53%
10,CCOC(=O)N1CCN(S(=O)(=O)c2ccc(C)cc2)C1c1ccc(OC)cc1 (configuration not stated),16.9%
11,Brc1ccc2c(c1)C(c1ccc(N3CCOCC3)cc1)=NNC(c1cccs1)=N2,18.5%
12,c1ccc(-n2c(-c3ccco3)nnc2-c2ccco2)cc1,-0.67%
13,COC(=O)[C@@]1(Cc2ccc(OC)cc2)[C@H]2c3cc(C(=O)N(C)C)n(CCc4ccc(OC)c(Br)c4)c3C[C@H]2CN1C(=O)c1ccccc1,70.8%
14,CCSc1ncc(/C=N/Nc2ccc(F)cc2)n1C,60.8%
15,CCSc1ncc(/C=N/Nc2ccccc2)n1C,53.4%
16,COc1cc(CC(NC(C)=O)C(=O)NC2CCN(c3c4c(nc5ncnn35)CCC4)CC2)cc(OC)c1 (configuration not stated),-7.76%
17,COc1ccc(/C=N/NC(=O)c2snnc2C)c(OC)c1OC,4.13%
18,O=C(N/N=C/c1cccc2ccccc12)c1cccnc1,77.8%
19,Cc1ccc(C(=O)N/N=C/c2c(O)ccc3ccccc23)cn1,-8.14%
20,CCOc1ccc2ccccc2c1/C=N/NC(=O)c1ccc(C)nc1,6.31%
21,O=C(N/N=C/c1ccccc1C(=O)O)c1ccncc1,47.8%
22,Cc1nnsc1C(=O)N/N=C/c1ccccc1,-14.8%
23,CCOc1ccc2ccccc2c1/C=N\NC(=O)c1ccc([N+](=O)[O-])cc1,8.86%
24,O=C(N/N=C/c1ccccc1O)c1ccncc1,67.2%
